Assay outcomes: PubChem BioAssay, several laboratories
ssDAF12 agonist: S. stercoralis DAF-12 activation, primary screen. HEK293 ssDAF-12/GRIP1 lit1-tk-luc reporter, luminescence; % of 3 µM dafachronic acid response. activation, % at 6.8 µM. actives 1% (n = 370,000);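 active means activation above the mean over all tested compounds plus 3 SD, cut at about 0.9% in these data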;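 further: 0% = DMSO-only wells and 100% = 3 µM delta7-dafachronic acid wells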
hcDAF12 agonist: activates DAF-12 receptor from parasite H. contortus | HEK293 hcDAF-12 lit1-tk-luc reporter, luminescence; 0% DMSO, 100% Δ7-dafachronic acid | activation, % at 6.8 µM | actives 1.4% (n = 370,000) | AID 652067;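 active means activation above the mean of all tested compounds plus 3 SD, cut at about 5.5% in these data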;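 further: 100% = response to 3 µM Δ7-dafachronic acid high control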
PolyA inhibitor: blocks polyadenylation in yeast reporter cells. S. cerevisiae SKY197-pL101 polyadenylation reporter, beta-gal luminescence; efflux-impaired pdr1/pdr3 knockout yeast; score 100 = 6 SD above DMSO. activity score, % at 12 µM. actives 0.02% (n = 300,000). AID 1875;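 active means lowest replicate activity score at least 50, where 100 means six control SD above control mean; inconclusive means lowest score under 50 but half or more replicates reach 50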;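 further: yeast exposed to compound for 9 h at 30 °C; higher score means more reporter readthrough which indicates perturbed polyadenylation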
DAX1 inh-1: inhibitors of human orphan nuclear receptor DAX1 (NR0B1); P51843; HEK293 Gal4-DAX1 luciferase reporter, luminescence; inhibition, % at 6.75 µM; actives 0.99% (n = 340,000); AID 504766;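 active means inhibition above the mean over all tested compounds plus 3 SD, cut at about 4.2% in these data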;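 further: 0% = DAX1-transfected cells with DMSO and 100% = empty-vector control cells with DMSO; inhibition shows as a rise in luminescence from relieved DAX1 repression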
hgDAF-12 ag: activates the H. glycines DAF-12 receptor ligand-binding domain. HEK293 GAL4-hgDAF12 UAS-luciferase reporter, agonist luminescence; normalized to butyrate control. actives 1.8% (n = 370,000). activation, % at 6.8 µM;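 active means activation above a cutoff set at the mean of all screened compounds plus 3 SD, cut at about 10% in these data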;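 further: 0% = DMSO wells and 100% = sodium butyrate wells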
DAX1 inh-2: DAX1 (NR0B1) inhibition, primary screen. HEK293T StAR-luciferase reporter, SF-1/DAX-1 repression relief. inhibition, % at 6.8 µM. actives 1.1% (n = 370,000);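 active means inhibition above the mean over all tested compounds plus 3 SD, cut at about 3.6% in these data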;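 further: 0% = DAX-1 cells with DMSO and 100% = cells lacking DAX-1 with DMSO; higher inhibition means more luminescence from relief of DAX-1 repression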
hgDAF12 conf: hgDAF-12 agonism, confirmation assay. activation, % at 6.8 µM. shares compounds with hgDAF-12 ag. HEK293 GAL4-hgDAF12 luciferase reporter, agonist mode; percent of butyrate response. actives 80% (n = 3,300);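 active means mean activation over triplicate wells above the hit cutoff derived from the earlier primary screen, cut at about 11% in these data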;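 further: 0% = DMSO low control and 100% = 2 mM sodium butyrate high control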
LXRb DAF12 ctr: LXR-beta agonism as DAF-12 counter-screen; shares compounds with hgDAF-12 ag; HEK293 Gal4-LXR luciferase reporter, 24 h; activation, % at 6.8 µM; 3,300 tested, under 10 active;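 active means mean activation of the triplicate above a set limit carried over from the primary screen, none filed active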
Target sequence (P55055 whole entry, looked up, the tested form may be a part): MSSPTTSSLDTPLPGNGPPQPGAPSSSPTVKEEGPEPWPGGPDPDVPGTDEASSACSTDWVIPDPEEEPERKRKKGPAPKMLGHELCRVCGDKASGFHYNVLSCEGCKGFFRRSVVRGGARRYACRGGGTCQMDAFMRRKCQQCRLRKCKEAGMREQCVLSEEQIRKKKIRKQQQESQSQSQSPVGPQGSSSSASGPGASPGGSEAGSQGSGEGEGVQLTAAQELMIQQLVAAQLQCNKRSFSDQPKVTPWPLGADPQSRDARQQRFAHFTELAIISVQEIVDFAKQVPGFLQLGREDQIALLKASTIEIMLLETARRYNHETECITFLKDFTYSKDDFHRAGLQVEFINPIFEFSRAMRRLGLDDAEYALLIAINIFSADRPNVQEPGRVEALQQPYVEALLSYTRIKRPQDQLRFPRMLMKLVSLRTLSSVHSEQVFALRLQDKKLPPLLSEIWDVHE
The depositor's hits bear a star; ? = inconclusive; nt = no result shown. An excerpt weighted towards active compounds, which were near 4.1% of everything screened.

SMILES	ssDAF12 agonist	hcDAF12 agonist	PolyA inhibitor	DAX1 inh-1	hgDAF-12 ag	DAX1 inh-2	hgDAF12 conf	LXRb DAF12 ctr
Cc1ccc2nc(-c3ccc4c(c3)NC(=O)CO4)cn2c1	0	4	16	3	14*	4.5*	14*	1
COc1cccc2cc(-c3ccccc3)c(=O)oc12	1	5.8*	3	1	16*	2	14*	1
COCCn1c(SCC(=O)Nc2ccc(F)cc2F)nc2c([nH]c3ccccc32)c1=O	1	4	17	0	-3	3	nt	nt
O=c1sc2ccccc2n1CCOc1ccccc1	0	5.6*	-16	2	15*	3	12*	1
Cc1cccc(/C=C\c2nc3ccccc3c(=O)[nH]2)c1	0	5	-6	1	15*	3.6*	21*	1
CCOc1ccc(Cn2nnc(C(=O)NCCc3ccc(Cl)cc3)c2N)cc1	-1	-2	9	2	0	-1	nt	nt
Cc1cccc(N(CC(=O)N/N=C/c2ccc(C(=O)O)cc2)S(=O)(=O)c2ccccc2)c1C	-1	0	7	nt	0	1	nt	nt
O=C(NC1CCCC1)c1cc(-c2ccc(F)cc2)on1	0	1	0	5.8*	23*	2	37*	1
O=C(CCNC(=O)c1ccccc1Cl)NCCCSc1ccccc1	-1	-1	nt	0	0	0	nt	nt
COc1ccc(N(CC(=O)N/N=C(\C)c2ccc(C)cc2)S(=O)(=O)c2ccccc2)cc1	-1	-1	5	1	2	0	nt	nt
COC(=O)c1ccnc(SCC(=O)c2ccccc2)c1	1	3	-2	2	18*	2	14*	0
CC1(c2nnc(-c3cccc(Cl)c3)o2)CC(c2cccc(Cl)c2)=NO1 (centres undefined)	-1	0	-5	-1	-1	-1	nt	nt
O=C(NN/C(=N/S(=O)(=O)c1ccc(Cl)cc1)c1ccccc1)c1ccc(O)cc1	0	-1	-1	0	16*	3	9	0
Clc1ccc2nc(CSCc3ccccc3)cn2c1	0.9*	2	-11	2	19*	4.0*	14*	1
C=CCN1[C@@H](CC(C)C)COc2cccc(F)c2S1(=O)=O	-2	-2	nt	nt	1	0	nt	nt
O=C(N/N=C/c1ccc(N2CCOCC2)cc1)c1cccs1	-1	3	6	1	20*	4.4*	14*	1
Cc1cccc(/C(N)=N/OC(=O)c2cccnc2)c1	1.1*	5	-7	2	20*	3	11*	1
O=C(c1cc(-c2ccccc2O)on1)N1CCCCCC1	1	3	-11	2	14*	2	10	0
COC(=O)c1sccc1-c1ccc(C(=O)Nc2ccccc2)o1	0	6	-19	3	13*	2	13*	1
Cc1ccc(NC(=O)c2cncc(Br)c2)c(O)c1	0	6.2*	2	2	16*	3	17*	0
Cc1ccc(/C=N/NC(=O)c2c[nH]c3ccccc23)s1	0	1	5	0	6	1	nt	nt
CCOC(=O)C1CCCN(C(=O)c2cc(S(=O)(=O)N3CCCCC3)ccc2C)C1 (centres undefined)	-1	-1	9	0	-3	-1	nt	nt
COc1ccc2nc(N/C(N)=N/C(=S)Nc3c(C)cccc3C)nc(C)c2c1	-2	-3	-1	0	1	0	nt	nt
O=C(NCc1ccc(F)cc1)c1cnn2ccccc12	-1	1	9	2	16*	3	13*	1
C/C(=N\NC(=O)c1cccs1)C(C)(C)C	-1	1	-5	2	18*	3	1	0
SMILES	ssDAF12 agonist	hcDAF12 agonist	PolyA inhibitor	DAX1 inh-1	hgDAF-12 ag	DAX1 inh-2	hgDAF12 conf	LXRb DAF12 ctr
Brc1ccc(/C=N/Nc2ccccn2)cc1	1	2	-6	1	15*	2	11*	0
Cc1nc2ccc(S(=O)(=O)NCC(=O)NCc3ccccc3Cl)cc2s1	-1	-1	nt	nt	2	0	nt	nt
COC(=O)[C@]12C[C@H](CC(=O)NCc3cccs3)C(=O)N(Cc3ccc4c(c3)OCO4)C1=C[C@H](C(C)(C)C)O[C@@H]2C	0	-1	nt	nt	-2	-1	nt	nt
CCn1cnc2sc(-c3ccccc3)cc2c1=O	0.9*	4	-23	1	17*	2	16*	1
CCCC(=O)Nc1ccc2c(c1)c1ccccc1n2CC	-1	-3	10	1	-2	-1	nt	nt
Cc1c(C(=O)NCC2CCCO2)oc2ccc3c(c12)C(=O)CC(C)(C)O3 (centres undefined)	0	5	-14	0	17*	1	12*	1
c1ccc(COc2ccc(OCCCCN3CCCC3)cc2)cc1	-1	4	-15	1	14*	2	14*	1
CC(=O)N1N=C(c2ccncc2)OC12CCCC2	-1	-2	1	0	1	0	nt	nt
Cc1nn(-c2cccc([N+](=O)[O-])c2)c(N)c1-c1ccccc1	-1	1	7	1	14*	1	11*	0
c1nc(NCC2CC2)c2cc(-c3ccc4c(c3)OCO4)ccc2n1	0	3	nt	nt	7	nt	nt	nt
O=C(COC(=O)/C=C/c1ccc([N+](=O)[O-])cc1)Nc1ccc(F)cc1	-1	0	nt	0	1	-1	nt	nt
COc1ccc(C(=O)N2CCN(c3ccccc3Cl)CC2)cc1S(=O)(=O)NC1CC1	-2	-1	nt	1	-1	1	nt	nt
COc1cccc(C(=O)NCCSc2ccc(F)cc2)c1	0	3	-12	0	14*	3	12*	0
CCOC(=O)C1=CCN(S(=O)(=O)c2ccc(Br)cc2)C1c1cccc(F)c1 (centres undefined)	-1	-2	nt	nt	0	0	nt	nt
Cc1ccc2c(c1)C(=NC1CCCCC1)c1cc3ccccc3nc1-2	2.4*	15*	-10	1	20*	4.2*	18*	1
O=C(COC(=O)c1ccc2c(c1)OCCO2)Nc1ccc(F)cc1F	-1	-1	nt	0	-1	0	nt	nt
COc1ccc(-c2cc(=Nc3c(C)n(C)n(-c4ccccc4)c3=O)c3ccccc3o2)cc1	1	6.0*	-14	5.3*	19*	3	12*	0
